Where “and” joins values, the source holds several entries; their conditions need not be identical. Equal values may be shown once. Where a name gives a salt, the structure may show the parent alone. ± gives the standard deviation of the averaged measurements.
Legend:
Molm13 = assay: cell viability relative to DMSO control (bortezomib = 0%); higher = less growth inhibition; settings: 10 nM; 72 h
How it was run: (§1)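 Each plate's values were converted to percentages by linear regression, taking DMSO-treated cells as 100% and positive-control-treated cells as 0%. These plates were 384-well plates of 679 approved and investigational compounds at a single 10 nM dose, onto which acute myeloid leukemia cells were dispensed at 1000 cells per well in 50 µL for 72 h, in duplicate. Cell viability came from CellTiter-Glo luminescence on an EnVision reader.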

Mv4-11 = assay: as above; settings: 10 nM; 72 h
How it was run: as §1

Compound	cell viability (Molm13)	cell viability (Mv4-11)
N#CCC(C1CCCC1)n1cc(-c2ncnc3[nH]ccc23)cn1 (stereo not drawn)	112 ± 15%	113 ± 13%
Cn1cc(-c2ccc3ncc(Cc4ccc5ncccc5c4)n3n2)cn1	100 ± 16%	119 ± 16%
c1cc(-c2cnn3cc(-c4ccc(OCCN5CCCCC5)cc4)cnc23)ccn1 [Dorsomorphin dihydrochloride]	58.3 ± 6.7%	65.7 ± 3.6%
C[C@H](Nc1ncnc2nc[nH]c12)c1cc2cccc(Cl)c2c(=O)n1-c1ccccc1 [Duvelisib (IPI-145, INK1197)]	111 ± 14%	111 ± 15%
CN(C)CCN(C)C(=O)c1ccc(NC(=O)Nc2ccc(-c3nc(N4CCOCC4)c4ccn(CC(F)(F)F)c4n3)cc2)cc1	87.9 ± 21%	105 ± 3.9%
Cc1[nH]c(/C=C2\C(=O)Nc3ccccc32)c(C)c1CCC(=O)O	107 ± 18%	108 ± 14%
Nc1nccc(Oc2ccc3c(C(=O)Nc4cccc(C(F)(F)F)c4)cccc3c2)n1	94.7 ± 6.4%	117 ± 8.5%
O=c1cc(-c2ccc(O)cc2)oc2cc(O)c(O)c(O)c12 [Scutellarein]	108 ± 3.9%	100 ± 5.4%
Fc1ccc(-c2nc3n(c2-c2ccncc2)CCS3)cc1	102.8 ± 0.71%	98.2 ± 4.3%
COCCOc1cnc2ccn([C@H](C)c3nnc4c(F)cc(-c5cnn(C)c5)cn34)c(=O)c2c1	104 ± 13%	115 ± 1.6%
COc1ccc(Cl)c(Nc2nc3ccccc3nc2NS(=O)(=O)c2cccc(NC(=O)C(C)(C)N)c2)c1 [Pilaralisib (XL147)]	117 ± 4%	110 ± 11%
CC(=O)c1cnc2ccc(-c3cc(Cl)c(O)c(Cl)c3)nc2c1N[C@H]1CC[C@H](CN(C)C)CC1	95.1 ± 17%	80.6 ± 6.8%
NC(=O)Nc1cc(-c2cccc(F)c2)sc1C(=O)N[C@H]1CCCNC1	-11.2 ± 3.9%	-9.83 ± 4.2%
CO[C@@H](C(=O)N1Cc2[nH]nc(NC(=O)c3ccc(N4CCN(C)CC4)cc3)c2C1)c1ccccc1	95.2 ± 34%	100 ± 3.8%
COc1ccc(CNC(=O)Nc2ncc([N+](=O)[O-])s2)cc1	107 ± 7.3%	114 ± 15%
C[C@@H]1CN(C(=O)c2ccc(NC(=O)c3cc(O[C@H](C)c4c(Cl)ccc(F)c4Cl)c(N)nn3)cc2)C[C@H](C)N1 [Ensartinib]	127 ± 20%	118 ± 12%
CC(C)c1ccc2c(c1)CC[C@@H]1[C@@](C)(CN)CCC[C@@]21C [Leelamine (hydrochloride)]	101.6 ± 0.018%	96.46 ± 0.32%
CCOc1cc2ncc(C#N)c(Nc3ccc(OCc4ccccn4)c(Cl)c3)c2cc1NC(=O)/C=C/CN(C)C [Neratinib(HKI-272)]	106 ± 20%	100 ± 3.7%
Cc1cc(O)c2c(c1)C(=O)c1cccc(O)c1C2=O [Chrysophanic Acid]	93.1 ± 1.7%	108 ± 12%
COc1cc(Nc2ncc(F)c(Nc3ccc4c(n3)N(COP(=O)(O)O)C(=O)C(C)(C)O4)n2)cc(OC)c1OC [R788 (Fostamatinib) Disodium]	92 ± 3.9%	96.4 ± 10%
CC(=O)c1c(C)c2cnc(Nc3ccc(N4CCNCC4)cn3)nc2n(C2CCCC2)c1=O [Palbociclib]	90.4 ± 13%	113 ± 9.9%
CNC(=O)c1cc(Oc2ccc(NC(=O)Nc3ccc(Cl)c(C(F)(F)F)c3)cc2)ccn1 [Sorafenib tosylate]	63.1 ± 6.6%	69.2 ± 10%
Oc1ccc(Nc2nc(-c3ccc(Cl)cc3)cs2)cc1	99.73 ± 0.67%	105.24 ± 0.067%
C[C@@H]1CCN(C(=O)CC#N)C[C@@H]1N(C)c1ncnc2[nH]ccc12	109% and 101%	99.7% and 105%
CNCCNS(=O)(=O)c1cccc2cnccc12 [H-8 (hydrochloride)]	106 ± 12%	108 ± 7.2%

Compound	cell viability (Molm13)	cell viability (Mv4-11)
COc1ccc(-c2cnc3c(-c4cccc5ncccc45)cnn3c2)cc1	103 ± 12%	103 ± 1.6%
CC1(C)CN(C(=O)c2ccc(-c3cccc4nc(NC(=O)C5CC5)nn34)cc2)C1 [Solcitinib]	115 ± 6.5%	114 ± 3.3%
O=C(Nc1nc2ccc(NC(=O)C34CC5CC(CC(C5)C3)C4)cc2s1)c1ccccc1	117 ± 12%	101 ± 8.4%
O=c1[nH]c(C2CCCN2)nc2c1oc1ccc(Cl)cc12 (stereo not drawn)	96.9 ± 13%	107 ± 3.5%
Cc1c(NC(=O)c2ccc(C(C)(C)C)cc2)cccc1-c1cn(C)c(=O)c(Nc2ccc(C(=O)N3CCOCC3)cc2)n1	106 ± 13%	115 ± 8.8%
O=c1cc(N2CCOCC2)oc2c1ccc1ccccc12	98.1% and 100%	103% and 110%
C[C@@H]1COCCN1c1cc(C2([S@](C)(=N)=O)CC2)nc(-c2cc[nH]c3nccc2-3)n1	114 ± 7.9%	115 ± 3.4%
NC(=O)c1ccc(-c2nc(-c3ccccn3)c(-c3ccc4c(c3)OCO4)[nH]2)cc1	105 ± 16%	107 ± 20%
COc1ncc(-c2ccc3nccc(-c4ccnnc4)c3c2)cc1NS(=O)(=O)c1ccc(F)cc1F	61.5 ± 19%	76.1 ± 1.9%
Nc1nc(NC2CC2)cc(-c2cccc(Cl)c2Cl)n1	115 ± 8.1%	96.9 ± 4.4%
CCOC(=O)c1c2c3c(cccc3[nH]c1=O)C(=O)c1ccccc1-2	124 ± 7.7%	103 ± 19%
O=C1NC(=O)C(c2ccccc2[N+](=O)[O-])=C1Nc1ccc(O)c(Cl)c1	110 ± 9.4%	120 ± 9.7%
Cn1cc(C2=C(c3cn(CCCSC(=N)N)c4ccccc34)C(=O)NC2=O)c2ccccc21 [Ro 31-8220 Mesylate]	108 ± 2.3%	102 ± 4%
O=c1ccc2ccccc2o1 [Coumarin]	114 ± 8%	114 ± 24%
O=C1NCCSc2c1sc1ccc(O)cc21	92.9 ± 24%	103 ± 14%
CN1CCN(c2ccc(C(=O)Nc3cc(-c4cccc(NS(=O)(=O)c5ccccc5)c4)[nH]n3)cc2)CC1	61.4 ± 18%	85.5 ± 9.9%
NC(=O)c1ccccc1Nc1ccnc(Nc2cccc(O)c2)n1	106 ± 34%	89.2 ± 14%
COc1cc2ncnc(Nc3ccc(O)c(Br)c3)c2cc1OC	95.4 ± 24%	112 ± 14%
C=CC(=O)Nc1cccc(Nc2nc(Nc3ccc(OCCOC)cc3)ncc2F)c1	103 ± 10%	110 ± 6.4%
CCn1c(N)c(C(=O)NC)c(=O)c2ccc(C#CC(C)(O)COC)nc21 (stereo not drawn)	110 ± 4.6%	115 ± 8.3%
COc1cc2ncnc(Nc3cccc(Cl)c3F)c2cc1OC(=O)N1CCN(C)C[C@H]1C	110 ± 8.6%	99.9 ± 8.6%
Cc1ccc(S(=O)(=O)/C=C/C#N)cc1	87.5 ± 24%	98.8 ± 3.1%
CCN1CCN(Cc2ccc(C(=O)Nc3ccc(C)c(Oc4ccc5c(c4)CC(=O)N5)c3)cc2C(F)(F)F)CC1	110 ± 13%	114 ± 6.1%
CC(=O)CC(c1ccccc1)c1c(O)c2ccccc2oc1=O (stereo not drawn) [Warfarin sodium]	105 ± 6.5%	114 ± 4.9%
N#CCNC(=O)c1ccc(-c2ccnc(Nc3ccc(N4CCOCC4)cc3)n2)cc1 [Momelotinib (CYT387)]	98.5 ± 17%	110 ± 16%

Compound	cell viability (Molm13)	cell viability (Mv4-11)
O=C(Nc1ccccc1C(=O)NC1CCCCNC1=O)c1cc2ccccc2s1 (stereo not drawn)	98.3 ± 4.7%	103 ± 1.5%
Cc1cc(C(C)Nc2ccccc2)c2nc(N3CCOCC3)cc(=O)n2c1 (stereo not drawn)	106 ± 18%	100 ± 3.8%
C[S+]([O-])c1ccc(-c2nc(-c3ccc(F)cc3)c(-c3ccncc3)[nH]2)cc1 (stereo not drawn)	104% and 108% and 110%	110% and 114% and 112%
Cc1cccc(/C=N/Nc2cc(N3CCOCC3)n3nc(-c4ccncc4)cc3n2)c1	95.5 ± 11%	122 ± 4.4%
CCS(=O)(=O)N1CC(CC#N)(n2cc(-c3ncnc4[nH]ccc34)cn2)C1	122 ± 31%	105 ± 8.7%
Cc1cn(-c2cc(NC(=O)c3ccc(C)c(Nc4nccc(-c5cnccn5)n4)c3)cc(C(F)(F)F)c2)cn1 [Radotinib]	100 ± 2.6%	107 ± 13%
C=CC(=O)Nc1cc2c(Nc3ccc(F)c(Cl)c3)ncnc2cc1OCCCN1CCOCC1 [Canertinib (hydrochloride)]	93.9 ± 14%	103 ± 7.2%
N#Cc1c(NC(=O)c2cccc3ccccc23)sc2c1CCCC2	102 ± 21%	114 ± 4.2%
Nc1ncnc2c1c(-c1cccc(OCc3ccccc3)c1)cn2C1CC(CN2CCC2)C1 (stereo not drawn) [NVP-AEW541 (hydrochloride)]	110 ± 11%	90.7 ± 25%
CS(=O)(=O)c1cccc(CNc2nc(Nc3ccc4c(c3)CCC(=O)N4)ncc2C(F)(F)F)c1	98.44 ± 0.67%	101 ± 4.3%
C[C@H]1[C@H](C)CC[C@]2(C(=O)O)CC[C@]3(C)C(=CC[C@@H]4[C@@]5(C)C[C@@H](O)[C@H](O)[C@@](C)(CO)[C@@H]5CC[C@]43C)[C@H]12 [Asiatic acid]	107 ± 22%	103 ± 4.2%
COc1cc2ncnc(Nc3ccc(F)c(Cl)c3)c2cc1NC(=O)/C=C/CN1CCCCC1	104 ± 3.3%	108 ± 1.3%
FC(F)(F)c1ccc(CNc2ccc(Cc3c[nH]c4ncc(Cl)cc34)cn2)cc1	112.2 ± 0.43%	106 ± 19%
CN1CC[C@H](c2c(O)cc(O)c3c(=O)cc(-c4ccccc4Cl)oc23)[C@H](O)C1 [Flavopiridol (Alvocidib) hydrochloride]	113.8 ± 0.38%	100 ± 3.2%
CCCCCCCCCCCCCCCCn1cc[n+](Cc2ccccc2)c1C	124 ± 5.5%	111 ± 5.8%
CCC(=O)N1CCN(c2ccc(-n3c(=O)ccc4cnc5ccc(-c6cnc7ccccc7c6)cc5c43)cc2C(F)(F)F)CC1 [Torin 1]	104 ± 4.5%	108 ± 6.9%
O=c1cc(N2CCOCC2)oc2c(-c3ccccc3)cccc12	107 ± 28%	104 ± 16%
CC(C)(C)c1cc(C=C(C#N)C(N)=S)cc(C(C)(C)C)c1O	108 ± 5.4%	111 ± 3.4%
CNCc1ccc(-c2cc(-c3nc(-c4ccc(S(=O)(=O)C(C)C)cc4)cnc3N)on2)cc1	106 ± 1.8%	101 ± 18%
Nc1cc(C(F)(F)F)c(-c2cc(N3CCOCC3)nc(N3CCOCC3)n2)cn1 [BKM120 (NVP-BKM120, Buparlisib)]	93.7 ± 4.8%	99.8 ± 2.8%
CC#CC(=O)N1CCC[C@H]1c1nc(-c2ccc(C(=O)Nc3ccccn3)cc2)c2c(N)nccn12 [Acalabrutinib]	111 ± 8.4%	125.6 ± 1.1%
NS(=O)(=O)c1ccc(Nc2nc(OCC3CCCCC3)c3[nH]cnc3n2)cc1	104 ± 34%	109 ± 13%
Cn1ncc(Cl)c1-c1cc(C(=O)N[C@H](CN)Cc2cccc(F)c2)sc1Cl [Afuresertib]	111 ± 4.8%	113 ± 2.5%
O=C1NCCc2[nH]c(-c3ccncc3)cc21	115 ± 14%	115 ± 6.7%

Source: the supplement of paper PMC8699584
